# According to PubChem BioAssay (Tox21):
# Records with an inconclusive call do not appear. Values without a mark were called inactive. The call rests on the fitted dose curve; in most records, active means well fitted inhibition curve with a large enough effect in the signal ratio in the repeat runs (not every such curve was filed as active); inconclusive means weak or mixed curves, or effect the other way; inactive means flat fitted curve, though single readings scatter; the % refers to the signal ratio.
# Assay: cAMP Responsive Elements (CRE) small molecule antagonists, cell-based qHTS assay (AID 1963591)
# Conditions: CRE-bla HEK293T, beta-lactamase FRET ratio; series mostly up to 92.4 µM; activity change, negative = inhibition: at the top concentration
# From the text: U.S. Tox21 Program National Center for Advancing Translational Sciences [NCATS] Division of Preclinical Innovation [DPI] U.S. Environmental Protection Agency [EPA] National Institutes of Environmental Health Sciences [NIEHS] National Toxicology Program [NTP] U.S. Food and Drug Administration [FDA] Tox21 Assay Overview: CREB (cyclic-AMP Responsive Element Binding Protein) is a cellular transcription factor. It binds to certain DNA sequences called cAMP Responsive Elements (CRE) and regulates the transcription of the genes. […] This cell line can be used to find agonists/antagonists of the cyclic AMP signaling pathway. The activation of the report gene under culture conditions can be detected by fluorescence intensity. This cell line has been used to screen the Tox21 10K compound library to […].
# Tox21 Assay Protocol Summary: CRE-bla Hek 293T cells were suspended in assay medium (DMEM containing 10% dialyzed FBS, 0.1 mM NEAA, 1 mM sodium pyruvate and 25 mM HEPES) and dispensed at 2,000 cells/4 uL /well into 1536-well black wall/clear bottom plates using a Multidrop Combi (ThermoFisher Scientific, Waltham, MA) dispenser. After the assay plates were incubated at 37 C/5% CO2 for 18 hrs, 23 nL of compounds dissolved in DMSO, positive controls or DMSO only was transferred to the assay plate by a pintool workstation (Kalypsys, San Diego, CA), followed by addition of 1 […] uL of 1.25uM NKH477 (0.25 uM as final concentration) in assay medium using a Flying Reagent Dispenser (Aurora Discovery, San Diego, CA). The plates were incubated at 37 C and 5% CO2 for 3 hrs. Then 1 uL of LiveBLAzer B/G FRET substrate (Invitrogen, Carlsbad, CA) was added to each well using Bioraptr Flying Reagent Dispenser (FRD, Aurora Discovery, San Diego, CA). The plates were incubated at room temperature for 2 h.
# On the % scale 0 is the no-effect control and ±100 the full control effect.
row,SMILES,"activity change, negative = inhibition"
1,Cc1ccc(C(C)C)cc2c(C)ccc1-2,0.494% [at 42.4 µM]
2,CCCC(=O)OC(C)(C)Cc1ccccc1,-10.4%
3,CCC(C)[O-].CCC(C)[O-].CCOC(=O)/C=C(/C)[O-].[Al+3],-3.57%
4,CCCCN(CCCC)C(=S)SSC(=S)N(CCCC)CCCC,-9.92%
5,CC(=O)c1ccccc1[N+](=O)[O-],1.22%
6,BrCc1cccc(Oc2ccccc2)c1,6.78%
7,OCc1cc(C(O)CNCCCCCCOCCCCc2ccccc2)ccc1O (stereo not given),0.0328% [at 42.4 µM]
8,CCCCNCC,-7.19%
9,C=CCOCC(O)CCl (stereo not given),-2.77%
10,CCCOC(OCCC)OCCC,-14.7%
11,CCCCOCCOCCOCCOCCO,2.55%
12,CCN(CC)CCNC(=O)COc1ccc(OC)cc1,-0.481% [at 42.4 µM]
13,CC(=O)Nc1ccc(OC(=O)c2ccccc2OC(C)=O)cc1,-8.91% [at 42.4 µM]
14,CC(=O)OC(C)C[N+](C)(C)C (stereo not given),0.958% [at 42.4 µM]
15,C=C[Si]1(C)O[Si](C)(C=C)O[Si](C)(C=C)O[Si](C)(C=C)O1 (stereo not given),-2.56%
16,O=C(N[C@H](CO)[C@H](O)c1ccc([N+](=O)[O-])cc1)C(Cl)Cl,-9.2%
17,Cc1cc(-c2ccc(N=Nc3cc(S(=O)(=O)O)c4ccccc4c3N)c(C)c2)ccc1N=Nc1cc(S(=O)(=O)O)c2ccccc2c1N,-22.3%
18,C[C@@H]1C[C@H]2[C@@H]3CCC4=CC(=O)C=C[C@]4(C)[C@@]3(F)[C@@H](O)C[C@]2(C)[C@@]1(O)C(=O)COC(=O)c1ccncc1,-4.08% [at 42.4 µM]
19,CC(C)=CCCC(C)CCOC=O (stereo not given),2.63%
20,C=CC(=O)N1CCOCC1,2.38%

row,SMILES,"activity change, negative = inhibition"
1,CCC(C)OC(C)CC (stereo not given),6.05%
2,CC(CN(CCN(CC(C)OCCO)CC(C)OCCO)CC(C)OCCO)OCCO (stereo not given),-1.5%
3,Cc1ccc(OC(=O)CC(C)C)cc1,-6.6%
4,CCCOc1ccc2nc(NC(=O)OC)[nH]c2c1,-7.37% [at 42.4 µM]
5,C=CCOCC(O)CS(=O)(=O)O (stereo not given),-2.98%
6,Cc1ccc(N)cc1S(=O)(=O)O,-7.93%
7,COc1cc(-c2ccc(=O)[nH]n2)ccc1OC(F)F,2.31% [at 42.4 µM]
8,Cc1c(-c2ccccc2)oc2c(C(=O)OCCN3CCCCC3)cccc2c1=O,17.5% [at 42.4 µM]
9,CS(=O)(=O)c1ccc([C@@H](O)[C@@H](CF)NC(=O)C(Cl)Cl)cc1,-2.84% [at 42.4 µM]
10,NNc1nc(-c2ccc(N)cc2)cs1,-3.19%
11,CC(=O)OC(C(=O)c1ccccc1)c1ccccc1 (stereo not given),-3.42%
12,Cn1c(=O)c2c(ncn2CC2OCCO2)n(C)c1=O,1.48% [at 42.4 µM]
13,C=C1c2cccc(O)c2C(O)=C2C(=O)[C@]3(O)C(O)=C(C(N)=O)C(=O)[C@@H](N(C)C)[C@@H]3[C@@H](O)[C@H]12,-16.2% [at 42.4 µM]
14,CC(C)(O)c1ccc(C(C)(C)O)cc1,-0.287%
15,C/C(C=O)=C\c1ccccc1,-1.55%
16,NCCc1ccn[nH]1,-7.2% [at 42.4 µM]
17,C[C@H]1COc2c(C3(N)CC3)c(F)cc3c(=O)c(C(=O)O)cn1c23,6.17% [at 42.4 µM]
18,c1cc(CCCc2ccncc2)ccn1,15.7%
19,O=[N+]([O-])c1cccc(C(F)(F)F)c1,7.05%
20,N=C(N)N1CCc2ccccc2C1,-2.28% [at 8.39 µM]
